According to PubChem BioAssay AID1159580 (chemical genetic matrix, 2015):
Among all 5,500 compounds or so, about 2,000 (36%) were called active. Not shown: some 18% with an inconclusive outcome. Rule as the data show it: active = normalized growth mostly below about 0.91 (no sharp cut-off); inconclusive = no clear call, values can overlap the other calls; inactive = mostly above about 0.92. The list shows a part of the results.

Experiment: chemical genetic growth profiling, strain panel (AID 1159580);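 also: tested at 20 µM; growth read once vehicle control cultures reached saturation at 30 °C; 1 = growth at the plate median or of vehicle wells; lower values mean less growth of the strain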
Conditions: growth OD
[1] = S. cerevisiae deletion strains, locus YBR021W, strain FUR4, stronger effect = lower value
[2] = S. cerevisiae deletion strains, locus YBR229C, strain ROT2, stronger effect = lower value
[3] = S. cerevisiae deletion strains, locus YCL029C, strain bik1, stronger effect = lower value
[4] = S. cerevisiae deletion strains, locus YDL035C, strain GPR1, stronger effect = lower value
[5] = S. cerevisiae deletion strains, locus YDL074C, strain BRE1, stronger effect = lower value
[6] = S. cerevisiae deletion strains, locus YDL101C, strain DUN1, stronger effect = lower value
[7] = S. cerevisiae deletion strains, locus YDL134C, strain PPH21, stronger effect = lower value
[8] = S. cerevisiae deletion strains, locus YDL185W, strain tfp1, stronger effect = lower value
[9] = S. cerevisiae deletion strains, locus YDL192W, strain arf1, stronger effect = lower value
[10] = S. cerevisiae deletion strains, locus YDR101C, strain arx1, stronger effect = lower value
[11] = S. cerevisiae deletion strains, locus YDR150W, strain NUM1, stronger effect = lower value
[12] = S. cerevisiae deletion strains, locus YDR162C, strain NBP2, stronger effect = lower value
[13] = S. cerevisiae deletion strains, locus YDR318W, strain mcm21, stronger effect = lower value
[14] = S. cerevisiae deletion strains, locus YDR388W, stronger effect = lower value
[15] = S. cerevisiae deletion strains, locus YDR502C, strain sam2, stronger effect = lower value
[16] = S. cerevisiae deletion strains, locus YEL061C, strain CIN8, stronger effect = lower value
[17] = S. cerevisiae deletion strains, locus YER110C, stronger effect = lower value
[18] = S. cerevisiae deletion strains, locus YER155C, strain BEM2, stronger effect = lower value
[19] = S. cerevisiae deletion strains, locus YER167W, strain BCK2, stronger effect = lower value
[20] = S. cerevisiae deletion strains, locus YGL078C, strain dbp3, stronger effect = lower value
[21] = S. cerevisiae deletion strains, locus YGL086W, strain mad1, stronger effect = lower value
[22] = S. cerevisiae deletion strains, locus YGL248W, strain PDE1, stronger effect = lower value
[23] = S. cerevisiae deletion strains, locus YGR135W, strain pre9, stronger effect = lower value
[24] = S. cerevisiae deletion strains, locus YGR252W, strain gcn5, stronger effect = lower value
[25] = S. cerevisiae deletion strains, locus YHR030C, strain SLT2, stronger effect = lower value
[26] = S. cerevisiae deletion strains, locus YHR079C, strain IRE1 (second series), stronger effect = lower value
[27] = S. cerevisiae deletion strains, locus YHR094C, strain hxt1, stronger effect = lower value
[28] = S. cerevisiae deletion strains, locus YHR129C, strain ARP1, stronger effect = lower value
[29] = S. cerevisiae deletion strains, locus YHR200W, strain rpn10, stronger effect = lower value
[30] = S. cerevisiae deletion strains, locus YIL066C, strain RNR3, stronger effect = lower value
[31] = S. cerevisiae deletion strains, locus YIL073C, strain SPO22, stronger effect = lower value
[32] = S. cerevisiae deletion strains, locus YIL125W, strain kgd1, stronger effect = lower value
[33] = S. cerevisiae deletion strains, locus YIR030C, strain dcg1, stronger effect = lower value
[34] = S. cerevisiae deletion strains, locus YJL095W, strain BCK1, stronger effect = lower value
[35] = S. cerevisiae deletion strains, locus YJL134W, strain LCB3, stronger effect = lower value
[36] = S. cerevisiae deletion strains, locus YJL168C, strain set2, stronger effect = lower value
[37] = S. cerevisiae deletion strains, locus YJL187C, strain SWE1 (second series), stronger effect = lower value
[38] = S. cerevisiae deletion strains, locus YJR043C, strain POL32, stronger effect = lower value
[39] = S. cerevisiae deletion strains, locus YKL009W, strain mrt4, stronger effect = lower value
[40] = S. cerevisiae deletion strains, locus YKL068W, stronger effect = lower value
[41] = S. cerevisiae deletion strains, locus YKL085W, strain MDH1 (second series), stronger effect = lower value
[42] = S. cerevisiae deletion strains, locus YKL085W, strain MDH1, stronger effect = lower value
[43] = S. cerevisiae deletion strains, locus YKL190W, strain CNB1, stronger effect = lower value
[44] = S. cerevisiae deletion strains, locus YKR001C, strain vps1, stronger effect = lower value
[45] = S. cerevisiae deletion strains, locus YLR039C, strain RIC1, stronger effect = lower value
[46] = S. cerevisiae deletion strains, locus YLR058C, strain SHM2, stronger effect = lower value
[47] = S. cerevisiae deletion strains, locus YLR102C, strain apc9, stronger effect = lower value
[48] = S. cerevisiae deletion strains, locus YLR262C, strain YPT6, stronger effect = lower value
[49] = S. cerevisiae deletion strains, locus YLR268W, strain sec22, stronger effect = lower value
[50] = S. cerevisiae deletion strains, locus YLR330W, strain CHS5, stronger effect = lower value
[51] = S. cerevisiae deletion strains, locus YLR342W, strain FKS1 (second series), stronger effect = lower value
[52] = S. cerevisiae deletion strains, locus YLR371W, strain rom2, stronger effect = lower value
[53] = S. cerevisiae deletion strains, locus YLR418C, strain cdc73, stronger effect = lower value
[54] = S. cerevisiae deletion strains, locus YML016C, strain PPZ1, stronger effect = lower value
[55] = S. cerevisiae deletion strains, locus YML032C, strain rad52, stronger effect = lower value
[56] = S. cerevisiae deletion strains, locus YML124C, strain tub3, stronger effect = lower value
[57] = S. cerevisiae deletion strains, locus YMR078C, strain ctf18, stronger effect = lower value
[58] = S. cerevisiae deletion strains, locus YMR223W, strain ubp8, stronger effect = lower value
[59] = S. cerevisiae deletion strains, locus YMR307W, strain GAS1, stronger effect = lower value
[60] = S. cerevisiae deletion strains, locus YNL067W, strain RPL9B, stronger effect = lower value
[61] = S. cerevisiae deletion strains, locus YNL128W, strain TEP1, stronger effect = lower value
[62] = S. cerevisiae deletion strains, locus YNL233W, strain BNI4, stronger effect = lower value
[63] = S. cerevisiae deletion strains, locus YNL250W, strain rad50, stronger effect = lower value
[64] = S. cerevisiae deletion strains, locus YNL271C, strain bni1, stronger effect = lower value
[65] = S. cerevisiae deletion strains, locus YNL298W, strain CLA4, stronger effect = lower value
[66] = S. cerevisiae deletion strains, locus YNL307C, strain MCK1, stronger effect = lower value
[67] = S. cerevisiae deletion strains, locus YNL322C, strain KRE1, stronger effect = lower value
[68] = S. cerevisiae deletion strains, locus YNR052C, strain pop2, stronger effect = lower value
[69] = S. cerevisiae deletion strains, locus YOL006C, strain TOP1, stronger effect = lower value
[70] = S. cerevisiae deletion strains, locus YOL012C, strain htz1
[71] = S. cerevisiae deletion strains, locus YOL147C, strain pex11, stronger effect = lower value
[72] = S. cerevisiae deletion strains, locus YOR061W, strain CKA2, stronger effect = lower value
[73] = S. cerevisiae deletion strains, locus YOR069W, strain VPS5, stronger effect = lower value
[74] = S. cerevisiae deletion strains, locus YOR136W, strain idh2, stronger effect = lower value
[75] = S. cerevisiae deletion strains, locus YOR144C, strain elg1, stronger effect = lower value
[76] = S. cerevisiae deletion strains, locus YOR184W, strain ser1, stronger effect = lower value
[77] = S. cerevisiae deletion strains, locus YOR316C, strain cot1, stronger effect = lower value
[78] = S. cerevisiae deletion strains, locus YPL055C, strain LGE1, stronger effect = lower value
[79] = S. cerevisiae deletion strains, locus YPR119W, strain clb2, stronger effect = lower value
[80] = S. cerevisiae deletion strains, locus YPR141C, strain kar3, stronger effect = lower value
[81] = S. cerevisiae deletion strains, locus YPR163C, strain tif3, stronger effect = lower value
[82] = S. cerevisiae deletion strains, locus YPR167C, strain met16, stronger effect = lower value
[83] = S. cerevisiae deletion strains, strain wtn01, stronger effect = lower value

Measured: normalized growth

COc1ccc(/C=C/c2cc(O)cc(O[C@@H]3O[C@H](CO)[C@@H](O)[C@H](O)[C@H]3O)c2)cc1
inactive: [1] 1.02 | [2] 0.955 | [3] 0.984 | [4] 0.972 | [5] 1.02 | [6] 1 | [7] 1 | [8] 0.974 | [9] 0.994 | [10] 1.01 | [11] 0.997 | [12] 0.977 | [13] 0.986 | [14] 1 | [15] 0.998 | [16] 0.994 | [17] 0.987 | [18] 1.02 | [19] 0.978 | [20] 0.987 | [21] 1.02 | [22] 0.989 | [23] 0.994 | [24] 0.964 | [25] 1 | [26] 0.995 | [27] 0.989 | [28] 0.994 | [29] 0.983 | [30] 0.968 | [31] 1.01 | [32] 0.985 | [33] 0.997 | [34] 1.04 | [35] 0.994 | [36] 0.998 | [37] 1.01 | [38] 0.993 | [39] 1 | [40] 0.979 | [41] 0.982 | [42] 0.982 | [43] 1.01 | [44] 1.01 | [45] 0.99 | [46] 0.986 | [47] 0.987 | [48] 0.961 | [49] 1.03 | [50] 0.996 | [51] 0.995 | [52] 0.978 | [53] 0.984 | [54] 0.992 | [55] 0.97 | [56] 0.987 | [57] 0.994 | [58] 0.985 | [59] 0.965 | [60] 1.03 | [61] 1 | [62] 1.04 | [63] 0.965 | [64] 1 | [65] 1.01 | [66] 0.995 | [67] 0.984 | [68] 1 | [69] 1.05 | [70] 1.36 | [71] 0.988 | [72] 0.971 | [73] 0.993 | [74] 0.992 | [75] 0.985 | [76] 0.979 | [77] 0.999 | [78] 1.01 | [79] 0.998 | [80] 0.982 | [81] 0.991 | [82] 0.992 | [83] 1.01

O=C(/C=C/c1ccccc1)c1c(O)cc(O)cc1O
inactive: S. cerevisiae deletion strains, locus YAL013W, strain DEP1, stronger effect = lower value 1.01 | [1] 0.995 | [2] 1.01 | [3] 1 | [4] 1.02 | [5] 1.02 | [6] 1.01 | [7] 1.02 | [8] 1.01 | [9] 1 | [10] 0.999 | [11] 1.02 | [12] 1.04 | [13] 0.995 | [14] 0.997 | [15] 1 | [16] 1.01 | [17] 1.01 | [18] 1.01 | [19] 1.01 | [20] 1 | [21] 1 | [22] 1.01 | S. cerevisiae deletion strains, locus YGR078C, strain PAC10, stronger effect = lower value 1.03 | [23] 1 | S. cerevisiae deletion strains, locus YGR229C, strain SMI1, stronger effect = lower value 1.02 | [24] 0.972 | [25] 1.01 | [26] 0.994 | [27] 1 | [28] 1.01 | [29] 1 | [30] 1.02 | [31] 1.04 | [32] 1 | [33] 0.999 | [34] 1.01 | [35] 1.01 | [36] 0.993 | [37] 1.01 | [38] 0.998 | S. cerevisiae deletion strains, locus YJR075W, strain HOC1, stronger effect = lower value 1.01 | [39] 1.01 | [40] 1 | [41] 1 | [42] 1 | [43] 1.01 | [44] 1.01 | [45] 1.04 | [46] 1.01 | [47] 0.998 | [48] 1.06 | [49] 0.989 | [50] 1.01 | [51] 1 | [52] 0.997 | [53] 0.992 | [54] 1.01 | [55] 1 | [56] 1.01 | [57] 1 | [58] 0.995 | S. cerevisiae deletion strains, locus YMR263W, strain SAP30, stronger effect = lower value 1.02 | [59] 0.915 | [60] 1.01 | [61] 1.02 | S. cerevisiae deletion strains, locus YNL153C, strain GIM3, stronger effect = lower value 1.03 | [62] 1.02 | [63] 1.01 | [64] 1 | [65] 1.01 | [66] 1.01 | [67] 1.01 | [68] 0.998 | [69] 1.05 | [70] 0.787 | [71] 1.01 | [72] 1.01 | [73] 1.01 | [74] 0.995 | [75] 1 | [76] 1.01 | [77] 0.996 | [78] 1.05 | S. cerevisiae deletion strains, locus YPL241C, strain CIN2, stronger effect = lower value 1.01 | [79] 0.997 | [80] 1.01 | [81] 1 | [82] 0.998 | [83] 1.01 | S. cerevisiae strains, strain wild type, stronger effect = lower value 1.01
